Laboratory results: the supplement of paper PMC6555819

Assays:
Test in all cases: PBM binding z-score (relative to random genomic background probes); higher = stronger binding; sequences stand for … in GC…GCGATTGACAGCGTAGAATGAAGG
[1] = test system: FXR:RXRa (NR concentration 270 nM, RXRa partner concentration 90 nM)
Method in brief: (§1)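 Antibodies against each partner of ligand-free nuclear receptor dimers (one per run) detected binding on custom Agilent 4×180K protein-binding microarrays after 1 h incubation. The double-stranded probes had 34-nt variable regions carrying direct-repeat seeds, single-nucleotide variants, half-site ablations and random human genomic background sequences. Binding z-scores, from regression-normalized fluorescence, use the random background probes as reference.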

[2] = test system: LXRa:RXRa (NR concentration 270 nM, RXRa partner concentration 90 nM)
Method in brief: as §1

[3] = test system: LXRa homodimer (NR concentration 270 nM)
Method in brief: as §1

[4] = test system: LXRb:RXRa (NR concentration 270 nM, RXRa partner concentration 90 nM)
Method in brief: as §1

[5] = test system: LXRb homodimer (NR concentration 270 nM)
Method in brief: as §1

[6] = test system: PPARa:RXRa (NR concentration 270 nM, RXRa partner concentration 90 nM)
Method in brief: as §1

[7] = test system: PPARg:RXRa (NR concentration 180 nM, RXRa partner concentration 90 nM)
Method in brief: as §1

[8] = test system: PPARg:RXRa 270nM:90nM, anti-RXR (NR concentration 270 nM, RXRa partner concentration 90 nM)
Method in brief: as §1

[9] = test system: PPARg:RXRa 30nM:10nM, anti-RXR (NR concentration 30 nM, RXRa partner concentration 10 nM)
Method in brief: as §1

[10] = test system: PPARg:RXRa 90nM:30nM, anti-RXR (NR concentration 90 nM, RXRa partner concentration 30 nM)
Method in brief: as §1

[11] = test system: PPARg:RXRa DBDmut IVT, anti-RXR (DBD mutation: RXRa K156A/R161A, NR concentration 270 nM, RXRa partner concentration 90 nM)
Method in brief: as §1

[12] = test system: PPARg:RXRa IVT, anti-PPARg (NR concentration 270 nM, RXRa partner concentration 90 nM)
Method in brief: as §1

[13] = test system: PPARg DBDmut:RXRa IVT, anti-PPARg (DBD mutation: PPARg1 K132A/R137A, NR concentration 270 nM, RXRa partner concentration 90 nM)
Method in brief: as §1

[14] = test system: PPARg DBDmut IVT, anti-PPARg (DBD mutation: PPARg1 K132A/R137A, NR concentration 270 nM)
Method in brief: as §1

[15] = test system: PPARg homodimer (NR concentration 180 nM)
Method in brief: as §1

[16] = test system: PXR:RXRa (NR concentration 270 nM, RXRa partner concentration 90 nM)
Method in brief: as §1

[17] = test system: PXR homodimer (NR concentration 270 nM)
Method in brief: as §1

[18] = test system: RARa:RXR (NR concentration 270 nM, RXRa partner concentration 90 nM)
Method in brief: as §1

[19] = test system: RARa homodimer (NR concentration 270 nM)
Method in brief: as §1

[20] = test system: RARb:RXRa (NR concentration 270 nM, RXRa partner concentration 90 nM)
Method in brief: as §1

| Sequence | PBM binding z-score [1] | PBM binding z-score [2] | PBM binding z-score [3] | PBM binding z-score [4] | PBM binding z-score [5] | PBM binding z-score [6] | PBM binding z-score [7] | PBM binding z-score [8] | PBM binding z-score [9] | PBM binding z-score [10] | PBM binding z-score [11] | PBM binding z-score [12] | PBM binding z-score [13] | PBM binding z-score [14] | PBM binding z-score [15] | PBM binding z-score [16] | PBM binding z-score [17] | PBM binding z-score [18] | PBM binding z-score [19] | PBM binding z-score [20] |
| --- | --- | --- | --- | --- | --- | --- | --- | --- | --- | --- | --- | --- | --- | --- | --- | --- | --- | --- | --- | --- |
| CCGACAGGGGCATAAGGTTACCATAAGCCAGCCC | 0.857 | 2.05 | -0.0589 | 1.1 | -1.11 | 1.9 | 1.11 | 0.825 | -0.159 | 0.389 | -0.166 | 0.15 | -1.21 | -1.04 | 0.637 | 0.688 | -0.195 | 1.93 | -0.124 | 2.11 |
| ATCGAAAGTTCGTGAGGTGAGTATACAGAAAGGC | 1.21 | 1.26 | 0.0798 | 0.398 | -0.197 | 1.88 | 0.759 | 0.561 | 0.146 | 0.655 | -1.13 | 0.316 | 0.654 | 0.402 | 0.342 | 1.08 | 0.69 | 1.39 | 0.453 | 2.17 |
| CCTACTGGGCCAAAGGTCATTTATTCCAATGCTC | 4.91 | 5.02 | 5.54 | 5.19 | 1.7 | 6.68 | 12.4 | 10.4 | 11 | 11.5 | 5.13 | 6.94 | 0.54 | 0.179 | 5.03 | 5.54 | 1.8 | 6.34 | 2.22 | 4.25 |
| TCCGACAGGTGAAGGTAACTCAGGTACGCAGTCG | 0.658 | 1.48 | -0.467 | 0.558 | -0.785 | 0.847 | 0.493 | 1.09 | 2.1 | 1.34 | 1.51 | 1.05 | -0.595 | -0.742 | -0.0885 | 0.293 | -0.308 | 0.63 | -0.702 | 0.858 |
| GCGACTGGGGCAAAGCAGGTTATCATAAGGTTGG | 0.502 | 0.29 | -0.027 | 0.318 | -0.831 | 1.41 | 1.29 | 1.17 | -0.476 | 0.229 | 4.56 | 3.61 | -0.685 | -0.693 | -0.345 | 0.44 | -0.841 | 0.549 | -0.943 | 0.894 |
| ATCGAAAGGTAGTGAGGTGAGTATACAGAAAGGC | 0.0464 | -0.187 | 0.0161 | -0.247 | -0.154 | 0.153 | 0.582 | 0.0693 | 0.155 | 0.0111 | -0.75 | 0.597 | 0.685 | 1.02 | -0.358 | -0.273 | 0.226 | -0.126 | 0.18 | 0.322 |
| TTACCAAGGTGAGCTGAGATCGTTGATCCAACTC | -0.243 | -0.689 | -0.907 | -0.704 | -1.18 | 0.12 | -0.0237 | 0.4 | -0.0278 | 0.278 | 1.12 | 1.5 | -0.91 | -0.653 | -1.58 | 0.00925 | -1.19 | -0.376 | -1.19 | 0.893 |
| TTACCAAGGTGAAGGTCGTTGCTCCCTCTGTAGA | 2.26 | 1.91 | 0.0546 | 1.46 | -0.474 | 2.7 | 2.96 | 4.34 | 2.21 | 3.83 | 2.04 | 3.56 | -0.269 | 0.0241 | 1.17 | 1.46 | 0.225 | 1.65 | -0.269 | 2.39 |
| CGAACAAGGGCATGAGTTGATAGCAAATGCCGAT | -0.0162 | 0.00346 | -0.221 | -0.134 | -0.495 | 0.425 | 0.963 | 0.765 | 0.259 | 0.196 | 1.66 | 0.813 | -0.522 | -0.153 | 0.0917 | -0.0332 | -0.184 | -0.0493 | 0.0122 | 2.02 |
| CCTAGCAGGCCAATCTGGGTCACCCAAGGCTTGA | 0.68 | 1.16 | -0.385 | 0.427 | -0.863 | 3.04 | 2.45 | 2.51 | -0.13 | 1.89 | 3.64 | 4.92 | -0.253 | -1.35 | 0.456 | 1.03 | -0.451 | 1.59 | -0.135 | 1.62 |
| CCAGACAGGTGAAAAGGTAACTCAGCCTCGATTA | 0.33 | 0.666 | -0.0851 | 0.744 | -0.438 | 2.09 | 1.27 | 2.24 | 0.682 | 1.77 | 1.6 | 1.25 | -0.262 | -0.729 | 1.18 | 0.509 | 0.481 | 1.45 | 1.21 | 1.43 |
| GATAGCAGGCCATTTGGGTCACTCAATGACGGGC | 0.302 | -0.115 | -0.247 | 0.0936 | -0.607 | 1.73 | 1.4 | 1.12 | -0.311 | 0.763 | 3.66 | 3.5 | -0.0916 | -0.698 | -0.0574 | 0.523 | 0.0979 | 0.747 | -0.472 | 1.55 |
| CAGACTAGGTCACAGAGGTCAAAGTCCGTGCGTA | 6.87 | 6.52 | 6.79 | 6.23 | 1.62 | 6.22 | 8.66 | 7.43 | 5.05 | 7.36 | 7.57 | 8 | 2.36 | 0.704 | 4.93 | 6.65 | 11.5 | 7.28 | 2.93 | 5.07 |
| TCTGCTAGGTCAGCTGGTCAGCTAACGAGCTGCC | 1.35 | 0.826 | -1.11 | 0.287 | -0.343 | 1.95 | 0.828 | 1.78 | 1.12 | 1.23 | 2.65 | 2.82 | -0.25 | -0.593 | 0.0537 | 0.279 | -1.58 | 0.872 | -1.54 | 3.64 |
